Data from PubChem BioAssay AID1159580 (chemical genetic matrix, 2015).
Where “and” joins values, the source holds several entries; their conditions need not be identical. Equal entries are not always repeated. Hit rate of the full screen: of about 5,500 compounds, about 2,000 (36%) were called active. Inconclusive results (about 18%) are left out. No stated cut-off is given here; in the data, active means normalized growth mostly below about 0.91 (no sharp cut-off); inconclusive means no clear call, values can overlap the other calls; inactive means mostly above about 0.92. The list shows a part of the results.

Experiment: chemical genetic growth profiling, strain panel (AID 1159580);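 further: tested at 20 µM; growth read once vehicle control cultures reached saturation at 30 °C; 1 = growth at the plate median or of vehicle wells; lower values mean less growth of the strain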
Conditions: S. cerevisiae deletion strains, growth OD

Measured: normalized growth

CC(CCC(=O)O)[C@H]1CCC2C3CC[C@@H]4C[C@H](O)CC[C@]4(C)C3C[C@H](O)[C@@]21C (some centres not stated)
inactive: locus YAL013W, strain DEP1, hits give low values 1.01 | locus YAL021C, strain ccr4, hits give low values 1.02 | locus YAL026C, strain drs2, hits give low values 0.98 | locus YAL030W, strain snc1, hits give low values 1.01 | locus YBL061C, strain skt5, hits give low values 0.983 | locus YBR009C, strain hhf1, hits give low values 1.03 | locus YBR021W, strain FUR4, hits give low values 1.04 | locus YBR023C, strain chs3, hits give low values 0.962 | locus YBR171W, strain sec66, hits give low values 0.989 | locus YBR229C, strain ROT2, hits give low values 0.987 | locus YBR231C, strain swc5, hits give low values 1.02 | locus YBR279W, strain paf1, hits give low values 0.99 | locus YCL011C, strain gbp2, hits give low values 0.974 | locus YCL016C, strain dcc1, hits give low values 0.948 | locus YCL029C, strain bik1, hits give low values 0.977 | locus YCL069W, strain vba3, hits give low values 0.972 | locus YCR088W, strain abp1, hits give low values 0.997 | locus YDL005C, strain med2, hits give low values 0.987 | locus YDL035C, strain GPR1, hits give low values 0.998 | locus YDL040C, strain nat1, hits give low values 0.993 | locus YDL074C, strain BRE1, hits give low values 1 | locus YDL101C, strain DUN1, hits give low values 1.01 | locus YDL185W, strain tfp1, hits give low values 1.02 | locus YDL192W, strain arf1, hits give low values 1 | locus YDR001C, strain nth1, hits give low values 0.984 | locus YDR069C, strain doa4, hits give low values 1.01 | locus YDR101C, strain arx1, hits give low values 1.01 | locus YDR137W, strain rgp1, hits give low values 0.894 | locus YDR150W, strain NUM1, hits give low values 1.01 | locus YDR159W, strain sac3, hits give low values 0.963 | locus YDR162C, strain NBP2, hits give low values 0.998 | locus YDR195W, strain ref2 1.01 | locus YDR297W, strain sur2, hits give low values 1 | locus YDR318W, strain mcm21, hits give low values 0.981 | locus YDR334W, strain swr1, hits give low values 0.98 | locus YDR335W, strain msn5, hits give low values 0.982 | locus YDR388W, hits give low values 0.996 | locus YDR392W, strain spt3, hits give low values 0.884 | locus YDR502C, strain sam2, hits give low values 1.02 | locus YEL003W, strain gim4, hits give low values 1.03 | locus YEL037C, strain rad23, hits give low values 0.979 | locus YEL061C, strain CIN8 (second series), hits give low values 1.01 | locus YEL061C, strain CIN8, hits give low values 1.01 | locus YER015W, strain faa2, hits give low values 1 | locus YER016W, strain bim1, hits give low values 0.975 | locus YER110C, hits give low values 0.982 | locus YER111C, strain swi4, hits give low values 1 | locus YER155C, strain BEM2 (second series), hits give low values 1.06 | locus YER155C, strain BEM2, hits give low values 1.03 | locus YER167W, strain BCK2, hits give low values 1.01 | locus YFR010W, strain ubp6, hits give low values 1.02 | locus YGL078C, strain dbp3, hits give low values 1.02 | locus YGL086W, strain mad1, hits give low values 1.02 | locus YGL167C, strain pmr1, hits give low values 0.999 | locus YGL173C, strain kem1, hits give low values 0.992 | locus YGL227W, strain vid30, hits give low values 1.01 | locus YGL240W, strain doc1, hits give low values 1.01 | locus YGL248W, strain PDE1, hits give low values 1.03 | locus YGL253W, strain hxk2, hits give low values 0.955 | locus YGR078C, strain PAC10, hits give low values 1.08 | locus YGR135W, strain pre9, hits give low values 1.04 | locus YHR013C, strain ard1, hits give low values 0.948 | locus YHR027C, strain rpn1, hits give low values 1 | locus YHR030C, strain SLT2, hits give low values 1.01 and 1.04 | locus YHR079C, strain IRE1 (second series), hits give low values 0.981 | locus YHR079C, strain IRE1, hits give low values 1.05 | locus YHR094C, strain hxt1, hits give low values 0.991 | locus YHR129C, strain ARP1, hits give low values 1.02 | locus YHR142W, strain chs7, hits give low values 0.926 | locus YHR200W, strain rpn10, hits give low values 1.02 | locus YIL066C, strain RNR3, hits give low values 0.999 | locus YIL073C, strain SPO22, hits give low values 1.06 | locus YIL125W, strain kgd1, hits give low values 0.988 | locus YIR030C, strain dcg1, hits give low values 1.01 | locus YJL092W, strain hpr5, hits give low values 0.999 | locus YJL095W, strain BCK1 (second series), hits give low values 0.991 | locus YJL095W, strain BCK1, hits give low values 1.04 | locus YJL115W, strain asf1, hits give low values 0.986 | locus YJL129C, strain trk1, hits give low values 0.959 | locus YJL134W, strain LCB3, hits give low values 1.01 | locus YJL154C, strain vps35, hits give low values 1.01 | locus YJL164C, strain tpk1, hits give low values 1 | locus YJL166W, strain qcr8, hits give low values 1.02 | locus YJL168C, strain set2, hits give low values 0.98 | locus YJL187C, strain SWE1 (second series), hits give low values 1.04 | locus YJR043C, strain POL32, hits give low values 1.01 | locus YJR066W, strain TOR1, hits give low values 0.99 | locus YKL009W, strain mrt4, hits give low values 0.942 | locus YKL068W, hits give low values 0.989 | locus YKL085W, strain MDH1 (second series), hits give low values 0.975 | locus YKL085W, strain MDH1, hits give low values 0.975 | locus YKL160W, strain elf1, hits give low values 0.937 | locus YKR001C, strain vps1, hits give low values 1.01 | locus YKR026C, strain gcn3, hits give low values 1 | locus YKR091W, strain srl3, hits give low values 0.988 | locus YLL001W, strain dnm1, hits give low values 1.01 | locus YLL026W, hits give low values 1 | locus YLL041C, strain sdh2, hits give low values 0.994 | locus YLR027C, strain aat2, hits give low values 0.991 | locus YLR039C, strain RIC1, hits give low values 0.941 | locus YLR058C, strain SHM2, hits give low values 1.01 | locus YLR102C, strain apc9, hits give low values 0.987 | locus YLR113W, strain HOG1, hits give low values 0.951 | locus YLR221C, strain rsa3, hits give low values 1.03 | locus YLR258W, strain gsy2, hits give low values 0.963 | locus YLR262C, strain YPT6 (second series), hits give low values 0.935 | locus YLR262C, strain YPT6, hits give low values 0.925 | locus YLR268W, strain sec22, hits give low values 0.989 | locus YLR320W, strain mms22, hits give low values 0.998 | locus YLR330W, strain CHS5, hits give low values 1.01 | locus YLR342W, strain FKS1 (second series), hits give low values 0.983 | locus YLR342W, strain FKS1, hits give low values 0.987 | locus YLR357W, strain rsc2, hits give low values 1.01 | locus YLR370C, strain arc18, hits give low values 0.972 | locus YLR371W, strain rom2, hits give low values 0.985 | locus YLR384C, strain iki3, hits give low values 0.992 | locus YLR418C, strain cdc73, hits give low values 1.03 | locus YML016C, strain PPZ1, hits give low values 1.01 | locus YML032C, strain rad52, hits give low values 1.01 | locus YML120C, strain ndi1, hits give low values 1.01 | locus YML124C, strain tub3, hits give low values 1.01 | locus YMR058W, strain fet3, hits give low values 1 | locus YMR078C, strain ctf18, hits give low values 0.981 | locus YMR125W, strain sto1, hits give low values 0.995 | locus YMR129W, hits give low values 0.98 | locus YMR205C, strain PFK2, hits give low values 0.969 | locus YMR223W, strain ubp8, hits give low values 1.02 | locus YMR231W, strain pep5, hits give low values 0.99 | locus YMR307W, strain GAS1, hits give low values 1.03 | locus YNL067W, strain RPL9B, hits give low values 1.03 | locus YNL071W, strain lat1, hits give low values 0.99 | locus YNL153C, strain GIM3, hits give low values 1.03 | locus YNL183C, strain NPR1, hits give low values 1 | locus YNL209W, strain ssb2, hits give low values 0.994 | locus YNL233W, strain BNI4, hits give low values 1.03 | locus YNL248C, strain rpa49, hits give low values 0.965 | locus YNL250W, strain rad50, hits give low values 1.01 | locus YNL271C, strain bni1, hits give low values 0.974 | locus YNL298W, strain CLA4, hits give low values 0.98 | locus YNL307C, strain MCK1, hits give low values 0.993 | locus YNL322C, strain KRE1 (second series), hits give low values 1 | locus YNL322C, strain KRE1, hits give low values 1.01 | locus YNR049C, strain mso1, hits give low values 0.988 | locus YNR052C, strain pop2, hits give low values 1.03 | locus YOL006C, strain TOP1, hits give low values 1.05 | locus YOL012C, strain htz1 1.39 | locus YOL147C, strain pex11, hits give low values 1 | locus YOR001W, strain rrp6, hits give low values 1.03 | locus YOR061W, strain CKA2, hits give low values 1 | locus YOR069W, strain VPS5, hits give low values 1 | locus YOR070C, strain gyp1, hits give low values 1 | locus YOR080W, strain dia2, hits give low values 0.986 | locus YOR083W, strain WHI5, hits give low values 0.927 | locus YOR106W, strain vam3, hits give low values 0.953 | locus YOR136W, strain idh2, hits give low values 1.02 | locus YOR144C, strain elg1, hits give low values 0.987 | locus YOR184W, strain ser1, hits give low values 0.994 | locus YOR231W, strain MKK1, hits give low values 1.03 | locus YOR265W, strain rbl2, hits give low values 0.997 | locus YOR270C, strain vph1, hits give low values 0.942 | locus YOR290C, strain snf2, hits give low values 0.952 | locus YOR316C, strain cot1, hits give low values 0.995 | locus YPL051W, strain arl3, hits give low values 0.958 | locus YPL078C, strain atp4, hits give low values 0.952 | locus YPL106C, strain sse1, hits give low values 0.985 | locus YPL240C, strain hsp82, hits give low values 0.99 | locus YPL256C, strain CLN2, hits give low values 1.08 | locus YPR119W, strain clb2, hits give low values 0.992 | locus YPR141C, strain kar3, hits give low values 0.992 | locus YPR163C, strain tif3, hits give low values 1 | locus YPR167C, strain met16, hits give low values 0.996 | strain wtn01, hits give low values 1.01
